Screening data (PubChem)
Rows were chosen to be rich in hits. Some 4.5% of all compounds tested hit in one or more screens of this group.
DAX1 inh-1: DAX1 (NR0B1) inhibitors on StAR promoter, primary screen, cell-based, luminescence, SF-1 (NR5A1), full-length DAX-1; HEK293T StAR-luciferase reporter, SF-1/DAX-1 repression relief; inhibition, % at 6.8 µM; actives 1.1% (n = 370,000);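 active means inhibition above the mean over all tested compounds plus 3 SD, cut at about 3.6% in these data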;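 further: 0% = DAX-1 cells with DMSO and 100% = cells lacking DAX-1 with DMSO; higher inhibition means more luminescence from relief of DAX-1 repression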
ssDAF-12 act: S. stercoralis DAF-12 nuclear receptor activators, primary screen, cell-based, luminescence, HEK293, GRIP1 co-expression, lit1-tk-luc; Nuclear hormone receptor DAF-12 (Strongyloides stercoralis); HEK293 ssDAF-12/GRIP1 lit1-tk-luc reporter; % of 3 µM dafachronic acid response; activation, % at 6.8 µM; actives 1% (n = 370,000); AID 652126, 2013;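 active means activation above the mean over all tested compounds plus 3 SD, cut at about 0.9% in these data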;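 further: 0% = DMSO-only wells and 100% = 3 µM delta7-dafachronic acid wells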
DAX1 inh-2: DAX1 (NR0B1) inhibitors, primary screen, cell-based, HEK293, Gal4-DAX1, luciferase luminescence; Nuclear receptor subfamily 0 group B member 1 (Homo sapiens), P51843; HEK293 Gal4-DAX1 luciferase reporter; inhibition, % at 6.75 µM; actives 0.99% (n = 340,000); AID 504766, 2011;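 active means inhibition above the mean over all tested compounds plus 3 SD, cut at about 4.2% in these data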;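 further: 0% = DAX1-transfected cells with DMSO and 100% = empty-vector control cells with DMSO; inhibition shows as a rise in luminescence from relieved DAX1 repression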
Target sequence (P51843 207-470 limits assumed): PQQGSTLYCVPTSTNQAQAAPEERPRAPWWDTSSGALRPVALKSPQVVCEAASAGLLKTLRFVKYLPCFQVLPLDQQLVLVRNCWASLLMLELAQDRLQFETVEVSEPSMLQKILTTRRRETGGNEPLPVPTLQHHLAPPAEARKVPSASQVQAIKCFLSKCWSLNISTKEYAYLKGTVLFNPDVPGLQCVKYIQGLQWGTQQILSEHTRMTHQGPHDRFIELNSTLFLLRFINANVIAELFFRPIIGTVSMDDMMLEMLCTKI
hgDAF12 agonist: H. glycines DAF-12 receptor agonists, primary screen, cell-based, luminescence, HEK293, GAL4 fusion, UAS-luciferase | Nuclear hormone receptor DAF-12 (Heterodera glycines), GAL4 fusion | HEK293 GAL4-hgDAF12 UAS-luciferase reporter, agonist luminescence; normalized to butyrate control | activation, % at 6.8 µM | actives 1.8% (n = 370,000);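 active means activation above a cutoff set at the mean of all screened compounds plus 3 SD, cut at about 10% in these data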;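 further: 0% = DMSO wells and 100% = sodium butyrate wells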
FXN GAA850 act: FXN promoter activators, primary screen, cell-based, luciferase luminescence, HEK293 lucGAA850; HEK293 lucGAA850 FXN promoter luciferase reporter, 24 h; percent of 10 µM SAHA response; activation, % at 6 µM; actives 0.56% (n = 360,000);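 active means activation above the average of all compounds screened plus 3 SD, cutoff fixed separately per campaign, cut at about 7.5% in these data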;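 further: 0% = DMSO wells and 100% = 10 µM SAHA wells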
hcDAF-12 act: H. contortus DAF-12 nuclear receptor activators, primary screen, cell-based, luminescence, HEK293, lit1-tk-luc reporter. HEK293 hcDAF-12 lit1-tk-luc reporter; 0% DMSO, 100% Δ7-dafachronic acid. activation, % at 6.8 µM. actives 1.4% (n = 370,000);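 active means activation above the mean of all tested compounds plus 3 SD, cut at about 5.5% in these data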;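 further: 100% = response to 3 µM Δ7-dafachronic acid high control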
* marks the source's active call; other numbers are inactive results.

COCCCNC(=O)C[C@H]1C[C@@]2(C(=O)OC)C(=C[C@H](COCc3ccccc3)O[C@@H]2C)N(Cc2cccc3ccccc23)C1=O was read as DAX1 inh-1 -0.8, ssDAF-12 act -0.6, hgDAF12 agonist -4.3 and hcDAF-12 act -1.6.
Screening C[C@H]1c2cccc(O)c2C(O)=C2C(=O)[C@]3(O)C(O)=C(C(N)=O)C(=O)[C@@H](N(C)C)[C@@H]3[C@@H](O)[C@@H]21 returned DAX1 inh-2 -0.1 and FXN GAA850 act 18.8*.
`Oc1ccc2ccccc2c1C=NN1CCN(Cc2ccc(Cl)cc2)CC1` gave DAX1 inh-1 -0.7, ssDAF-12 act -1.3, hgDAF12 agonist 0.6 and hcDAF-12 act -1.4.
`CC(C(=O)NCC1CCCO1)c1ccc([N+](=O)[O-])cc1` (stereo unspecified) gave DAX1 inh-1 0.0, ssDAF-12 act -1.5, DAX1 inh-2 5.0*, hgDAF12 agonist -3.4, FXN GAA850 act -0.6 and hcDAF-12 act 0.0.
O=C(Nc1ccc(-c2cn3ccccc3n2)cc1)c1ccco1 was read as DAX1 inh-1 4.3*, ssDAF-12 act 0.1, DAX1 inh-2 1.7, hgDAF12 agonist 12.1*, FXN GAA850 act 0.7 and hcDAF-12 act 4.7.
Screening O=C(Nc1ccc2c(c1)OCO2)N1CCCc2ccccc21 returned DAX1 inh-1 1.1, ssDAF-12 act -0.8, DAX1 inh-2 1.5, hgDAF12 agonist 5.6, FXN GAA850 act 0.9 and hcDAF-12 act 1.5.
Screening CCN1C(=O)C(CC(=O)Nc2ccc(OC)cc2)N(Cc2cccnc2)C1=S (stereo unspecified) returned DAX1 inh-1 -0.5, ssDAF-12 act 2.7*, DAX1 inh-2 -0.5, hgDAF12 agonist -0.5, FXN GAA850 act 0.8 and hcDAF-12 act -1.9.
Screening Cc1ccsc1C(=O)OCc1cc(=O)n2ccsc2n1 returned DAX1 inh-1 4.3*, ssDAF-12 act 0.9*, DAX1 inh-2 1.7, hgDAF12 agonist 12.8*, FXN GAA850 act -0.4 and hcDAF-12 act 1.7.
Screening CCN(C[C@H]1N[C@@](Cc2ccccc2)(C(=O)OC)[C@H]2C(=O)N(C)C(=O)[C@@H]12)C(=O)c1ccc(F)cc1 returned DAX1 inh-1 2.0, ssDAF-12 act -0.9, DAX1 inh-2 0.3, hgDAF12 agonist -1.6, FXN GAA850 act -2.2 and hcDAF-12 act -0.5.
For Cc1[nH]n(-c2ccccc2)c(=O)c1C=NC1CCCCCC1 the results were DAX1 inh-1 1.3, ssDAF-12 act -1.6, DAX1 inh-2 5.5*, hgDAF12 agonist 3.9, FXN GAA850 act 2.9 and hcDAF-12 act -0.1.
For CCC(=O)N(C)C[C@@H]1[C@H](c2ccc(C3=CCCCC3)cc2)[C@H](CO)N1C(=O)CC the results were DAX1 inh-1 0.4, ssDAF-12 act -1.3, hgDAF12 agonist -1.3 and hcDAF-12 act -2.5.
For CCCc1cc(=O)[nH]c(SCC(=O)Nc2cccc(S(=O)(=O)N3CCOCC3)c2)n1 the results were DAX1 inh-1 2.5, ssDAF-12 act -1.1, DAX1 inh-2 -0.2, hgDAF12 agonist 0.6, FXN GAA850 act -1.0 and hcDAF-12 act -0.9.
COc1ccc(S[C@]2(C(=O)N3CCN(C(C)=O)CC3)CC(=O)N(C(=O)/C=C/c3ccccc3)[C@@H]2c2ccc(OC)cc2)cc1 was read as DAX1 inh-1 -2.9, ssDAF-12 act -0.7, hgDAF12 agonist -1.8 and hcDAF-12 act -3.3.
`CC(C)CC(=O)Nc1ccc(C(=O)COC(=O)Cc2n[nH]c(=O)c3ccccc23)cc1` gave DAX1 inh-1 0.3, ssDAF-12 act -0.9, DAX1 inh-2 -0.8, hgDAF12 agonist -0.2, FXN GAA850 act 0.6 and hcDAF-12 act 0.5.
O=C(CN1C(=O)c2ccccc2S1(=O)=O)NCc1ccccc1 was read as DAX1 inh-1 -0.4, ssDAF-12 act -0.8, DAX1 inh-2 0.2, hgDAF12 agonist -0.6, FXN GAA850 act -0.4 and hcDAF-12 act -1.1.
CCOC(=O)C(=O)/C(C#N)=C/Nc1ccccc1 was read as DAX1 inh-1 0.4, ssDAF-12 act -1.0, DAX1 inh-2 -0.5, hgDAF12 agonist -1.2, FXN GAA850 act 2.0 and hcDAF-12 act 2.9.
For COc1ccc(-c2nnn(CC(=O)N(CCCN3CCOCC3)C(C(=O)NC3CCCC3)c3ccco3)n2)cc1 (stereo unspecified) the results were DAX1 inh-1 -0.2, ssDAF-12 act -1.1, DAX1 inh-2 5.2*, hgDAF12 agonist -2.4, FXN GAA850 act 0.8 and hcDAF-12 act -0.9.
COC(=O)CNC(=O)CCc1nnc(C2(c3ccc(Cl)cc3)CCC2)o1 was read as DAX1 inh-1 0.7, ssDAF-12 act -1.5, DAX1 inh-2 4.4*, hgDAF12 agonist 2.3, FXN GAA850 act -8.3 and hcDAF-12 act 2.0.
`Cn1nc(-c2ccccc2)nc1-c1ccccc1` gave DAX1 inh-1 1.3, ssDAF-12 act 0.8, DAX1 inh-2 1.8, hgDAF12 agonist 9.4, FXN GAA850 act 7.2 and hcDAF-12 act 6.3*.
`Cc1ccccc1NC(=O)NCCN1C(=O)C2C3C=CC(C3)C2C1=O` (stereo unspecified) gave DAX1 inh-1 0.0, ssDAF-12 act -1.5, DAX1 inh-2 4.7*, hgDAF12 agonist 5.6, FXN GAA850 act 0.0 and hcDAF-12 act -2.8.
Clc1ccc(-n2ncc3c(NCc4ccccn4)ncnc32)cc1 was read as DAX1 inh-1 0.2, ssDAF-12 act -1.3, DAX1 inh-2 0.6, hgDAF12 agonist 4.5, FXN GAA850 act 5.0 and hcDAF-12 act 0.1.
COc1ccc2c(c1)C1=NN(/C(C)=C\C(C)=O)C(c3ccccc3)C1CC2 (stereo unspecified) was read as DAX1 inh-1 -1.0, ssDAF-12 act 0.2, DAX1 inh-2 0.2, hgDAF12 agonist 1.7, FXN GAA850 act 1.9 and hcDAF-12 act 2.7.
COc1ccc(C(=O)O/N=C2\CCS(=O)(=O)c3sccc32)cc1 was read as DAX1 inh-1 1.2, ssDAF-12 act -1.0, DAX1 inh-2 0.5, hgDAF12 agonist -1.7, FXN GAA850 act -0.2 and hcDAF-12 act 0.2.
For COc1ccc(C(=O)/C=C/Nc2cc(C)on2)cc1 the results were DAX1 inh-1 3.6, ssDAF-12 act -0.2, DAX1 inh-2 0.8, hgDAF12 agonist 12.3*, FXN GAA850 act 6.2 and hcDAF-12 act 2.3.
Cc1ccc(C)c(Nc2nc(N)c3ccccc3n2)c1 was read as DAX1 inh-1 2.2, ssDAF-12 act 0.2, DAX1 inh-2 4.5*, hgDAF12 agonist 11.6*, FXN GAA850 act 4.1 and hcDAF-12 act 4.3.
`O=C(c1ccco1)N1CCCC(Nc2ccc3c(c2)OCCO3)C1` (stereo unspecified) gave DAX1 inh-1 1.7, ssDAF-12 act -0.3, DAX1 inh-2 1.0, hgDAF12 agonist 1.7, FXN GAA850 act 2.8 and hcDAF-12 act 6.3*.
